Assay results as given in PubChem BioAssay AID709 (SRMLSC, 2007).
In all, about 65,000 compounds went through this assay and about 3,600 (5.5%) were called active.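 Rule for the calls: active = at 10 µM, mean starting fluorescence two-fold or more over control wells; inactive = the rest.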 The sample as a whole holds a higher share of actives than the screen did.

Test: intrinsic fluorescence of library compounds, ex339/em460 – biochemical, MLSMR library, data from DPM-DC assay, artefact control, profiling panel (AID 709);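 note: signal is the first read of a kinetic run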
Conditions: compound autofluorescence, ex339/em460 nm, NADH buffer; at 10 µM; hits give high values; 1 = no-compound wells, NADH background

Fluorescence fold increase, active:
O=S(=O)(Nc1ccc2nc(-c3ccco3)[nH]c2c1)c1ccccc1 2.12
Cc1ccc(Cn2c(C)nc3c(c2=O)c2nc4ccccc4nc2n3Cc2ccco2)cc1 2.34
COc1ccc(-c2ccc(-c3noc(-c4ccncc4)n3)c(OC)n2)cc1 3
COC(=O)Cc1c(C)c2ccc(OCC(=O)NCc3ccc4c(c3)OCO4)cc2oc1=O 2.07
CCOc1ccc2[nH]c(=O)c(C(c3nnnn3CCOC)N3CCOCC3)cc2c1 (configuration not stated) 5.03

Fluorescence fold increase, inactive:
Cc1cc(=O)n(C)c(=O)n1CCCNc1ccccc1 1.05
Cc1ccc(NC(=O)CCN2CCc3ccccc3C2)cc1 1.02
O=C(NCc1ccccn1)c1cc2ccccc2oc1=O 1.48
COc1nc(Oc2ccc(=O)n(C)n2)nc(N(C)C)n1 1.04
CC1(C)Cc2c(C#N)c(SCc3nc4ccccc4[nH]3)nc(N3CCOCC3)c2CO1 1.39
CC(CNC(=O)c1ccc(Br)o1)NC(=O)c1ccc(Br)o1 (configuration not stated) 1.02
CS(=O)(=O)NCc1ccc(C(=O)NCc2ccccc2)cc1 1.04
Nc1nonc1-c1noc(-c2ccc(Br)o2)n1 1.07
COC(=O)c1ccc2c(=O)n(CC3CCCO3)c(=S)[nH]c2c1 (configuration not stated) 1.06
CCc1nnc(NC(=O)CSc2nnc(COc3ccc(C#N)cc3)n2-c2ccccc2)s1 1.27
CC(C)NC(=O)CCCn1c(=S)[nH]c2cc3c(cc2c1=O)OCO3 1.07
Cc1cc(C)n(-c2nc(SCC(=O)N3CCCC3)c3c4c(sc3n2)CCCC4)n1 1.3
COC(=O)c1cn(C)c2ccc(S(=O)(=O)N3CC(C)CC(C)C3)cc2c1=O (configuration not stated) 0.95
CCc1nnc(NC(=O)c2c(O)c3c([nH]c2=O)CCCC3)s1 1.12
CCOC(=O)c1c(C)oc2ccc(OCC(=O)N(CC)CC)cc12 1.07
c1ccc2cc3[nH]c(CN4CCCCC4)nc3cc2c1 1.35
O=P(c1ccc2c(c1)OCCO2)(N1CCOCC1)N1CCOCC1 1.13
COc1ccc(-c2nc(CS(=O)CC(=O)NCc3ccccn3)c(C)o2)cc1 (configuration not stated) 1
COC(=O)C1C(=O)CC(C)(O)C(C(=O)OC)C1c1ccc2c(c1)OCO2 (configuration not stated) 1.09
CC(=O)Nc1ccc(S(=O)(=O)Nc2ccc(N3CCOCC3)c(F)c2)cc1 1.1
N#C/C=C1\Sc2ccccc2C(=O)N1CC(=O)N1CCN(S(=O)(=O)c2ccccc2)CC1 1.1
Cc1ccc2nc(-c3ccccc3)cc(C(=O)O)c2c1 1.22
